The text below walks through data of PubChem BioAssay (EPA / NIEHS).

Records with an inconclusive call do not appear. Active and inactive are the calls of the source. How the source made its calls: active means hit-call score of the fitted dose curve at least 0.9, where 1 is the maximum; inconclusive means response in the unintended direction; inactive means score below 0.9.

Chain of Androgen receptor (Homo sapiens) (P10275 whole entry, looked up, the tested form may be a part): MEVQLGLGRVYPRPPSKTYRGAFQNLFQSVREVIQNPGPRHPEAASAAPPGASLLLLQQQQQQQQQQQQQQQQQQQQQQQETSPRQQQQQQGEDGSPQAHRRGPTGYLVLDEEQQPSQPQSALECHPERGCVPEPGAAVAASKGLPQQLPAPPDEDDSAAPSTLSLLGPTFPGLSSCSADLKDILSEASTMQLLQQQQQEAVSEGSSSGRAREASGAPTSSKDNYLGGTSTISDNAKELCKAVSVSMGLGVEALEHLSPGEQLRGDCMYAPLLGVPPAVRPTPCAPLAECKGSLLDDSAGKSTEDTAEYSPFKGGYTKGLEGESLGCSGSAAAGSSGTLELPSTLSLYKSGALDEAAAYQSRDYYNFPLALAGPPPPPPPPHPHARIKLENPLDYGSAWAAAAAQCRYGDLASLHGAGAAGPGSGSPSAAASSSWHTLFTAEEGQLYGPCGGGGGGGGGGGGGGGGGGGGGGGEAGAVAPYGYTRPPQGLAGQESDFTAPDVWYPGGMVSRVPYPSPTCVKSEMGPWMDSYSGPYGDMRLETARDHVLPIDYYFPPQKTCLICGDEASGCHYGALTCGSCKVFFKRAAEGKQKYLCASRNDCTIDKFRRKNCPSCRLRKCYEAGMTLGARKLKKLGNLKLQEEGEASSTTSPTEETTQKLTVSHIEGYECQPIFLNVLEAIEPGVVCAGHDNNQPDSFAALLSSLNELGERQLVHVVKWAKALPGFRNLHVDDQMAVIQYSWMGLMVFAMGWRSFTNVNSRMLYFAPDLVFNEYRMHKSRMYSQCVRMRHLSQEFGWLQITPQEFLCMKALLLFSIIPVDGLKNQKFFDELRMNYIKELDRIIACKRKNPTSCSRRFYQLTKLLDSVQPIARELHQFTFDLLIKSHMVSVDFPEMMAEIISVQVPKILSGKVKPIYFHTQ

The target of this assay is Androgen receptor (Homo sapiens) (UniProt P10275). As to the kind of experiment: ATG_AR_TRANS: Attagene TRANS-FACTORIAL HepG2 Assay for human Androgen Receptor (AR) (AID 2282973). The settings on record: HepG2 Attagene TRANS-FACTORIAL AR reporter transcription. In a few lines:
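HepG2 cells transiently transfected with multiplexed GAL4-UAS reporter units and chimeric NR-Gal4 fusion; 24 h compound exposure. Reporter mRNA measured by RT-PCR, 6-FAM labelling, HpaI digestion and capillary electrophoresis; gain-of-signal fitted relative to DMSO baseline.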
For `CCN(CC)c1ccc2c(c1)Oc1cc(N(CC)CC)ccc1C21OC(=O)c2ccccc21`, the molecule was called inactive.

`O=C(Cl)C(F)(F)C(F)(F)C(F)(F)C(F)(F)C(F)(F)C(F)(F)F`: the molecule was called inactive. Next, `C=C(C)C1CC=C(C)C(=O)C1` (stereo not given): “inactive”. In the case of `OCCCS`, the outcome was inactive. With `CN(C)CCOc1ccc(/C(=C(/CCCl)c2ccccc2)c2ccccc2)cc1`, the result was inactive. As for `CCCCC/C=C\CCC=O`, the entry is “inactive”; as for `CCCCCCCCSCCO`, “inactive”. Next, `C=COC(=O)C(C)(C)CCCCCC`: “inactive”. Consider `CCC1(C)C(=O)N(Cl)C(=O)N1Cl` (stereo not given), for which the molecule was classed as inactive. As for `CCc1cccc(C)c1N(C(=O)C(=O)O)C(C)COC` (stereo not given), the entry is “inactive”.

As for `O=C1c2ccc(O)c(O)c2C(=O)c2c(O)ccc(O)c21`, the molecule was classed as inactive. Next, `CC=CC(F)(F)C(F)(F)C(F)(F)F`: “inactive”. Next, `Cn1cccc1`: “inactive”; `Cc1ccc(C2OC[C@@H]3OC(c4ccc(C)cc4)O[C@H]([C@H](O)CO)[C@@H]3O2)cc1` (stereo not given in full): “inactive”; `C=C(C)[C@@H]1CCC2=CCC[C@@H](C)[C@]2(C)C1`: “inactive”. Next, `O=c1cc(-c2ccccc2)oc2ccccc12`: “inactive”.

As to `CC(C)c1ccc2c(c1)CC[C@H]1[C@](C)(CN)CCC[C@]21C`, the result was inactive. As for `O=C(Cl)c1ccc(Cl)cc1Cl`, the entry is “inactive”; as for `CCCCCCOC(=O)C(C)CC` (stereo not given), “inactive”; as for `O=C1OCc2ccccc21`, “inactive”.

As to `COc1ccc(O)cc1`, the outcome was inactive. As for `O=CN1CCOCC1`, the entry is “inactive”; as for `Cn1c(=O)[nH]c2ncn(C)c2c1=O`, “inactive”; as for `C=CC(C)(CCC=C(C)C)OC(=O)C=Cc1ccccc1` (stereo not given), “inactive”. In the case of `C[Si]1(C)O[Si](C)(C)O[Si](C)(C)O1`, the result was inactive.
